System: Vero E6 infected with SARS-CoV-2
Experiment: inhibition of SARS-CoV-2 cytopathic effect; higher = more antiviral protection, active = above 15
Details: 48 h

Measured: inhibition of SARS-CoV-2 cytopathic effect

O=c1oc2c(O)c(O)cc3c(=O)oc4c(O)c(O)cc1c4c23 [ellagic-acid]
inactive: 1 nM 0.02% | 8.33 nM 0.42% | 100 nM 4.12% | 833.33 nM 1.76% | 10000 nM -1.74%

COCCCOc1cc(C[C@@H](C[C@H](N)[C@@H](O)C[C@H](C(=O)NCC(C)(C)C(N)=O)C(C)C)C(C)C)ccc1OC [aliskiren-hemifumarate]
inactive: 1 nM 0.8% | 8.33 nM -0.18% | 100 nM -1.58% | 833.33 nM -0.63% | 10000 nM -0.23%

CN1CC[C@@H](NC(=O)Nc2ccc(C#N)cc2)C[C@@H]1c1nc2ccccc2[nH]1 [glasdegib]
inactive: 1 nM 2.8% | 8.33 nM 1.32% | 100 nM 1.05% | 833.33 nM -0.41% | 10000 nM 1.71%

COc1ccc(-n2[nH]c3c4c(ncc3c2=O)CCCCC4)cc1
inactive: 1 nM 0.69% | 8.33 nM 0.11% | 100 nM -0.83% | 833.33 nM 1.15% | 10000 nM -1.86%

C[C@H](Nc1cc2c(-c3ccc4c(c3)OCO4)noc2cn1)c1ccccc1
inactive: 1 nM 0.3% | 8.33 nM -0.01% | 100 nM -0.1% | 833.33 nM -0.91% | 10000 nM -1.26%

CO[C@H]1C[C@@H]2CC[C@@H](C)[C@@](O)(O2)C(=O)C(=O)N2CCCC[C@H]2C(=O)O[C@H]([C@H](C)C[C@@H]2CC[C@@H](O)[C@H](OC)C2)CC(=O)[C@H](C)/C=C(\C)[C@@H](O)[C@@H](OC)C(=O)[C@H](C)C[C@H](C)/C=C/C=C/C=C/1C [sirolimus]
inactive: 1 nM -1.48% | 8.33 nM -3.33% | 100 nM -1.82% | 833.33 nM -0.23% | 10000 nM -0.88%

Nc1nc(N)nc(-c2cc(Cl)ccc2Cl)n1 [irsogladine]
inactive: 1 nM 2.68% | 8.33 nM 1.38% | 100 nM 0.04% | 833.33 nM 1.79% | 10000 nM -0.24%

OCC(O)CN1CCN(c2ccccc2)CC1 (stereo not given) [dropropizine]
inactive: 1 nM -2.5% | 8.33 nM -2.56% | 100 nM -2.71% | 833.33 nM -2.45% | 10000 nM -3%

CCn1c(=O)[nH]c2cc(Cl)c(Cl)cc21
inactive: 1 nM 0.36% | 8.33 nM 1.8% | 100 nM 0.73% | 833.33 nM -2.68% | 10000 nM -2.08%

C=C1CC[C@H](O)C/C1=C/C=C1\CCC[C@]2(C)[C@@H]([C@H](C)CCCC(C)(C)O)CC[C@@H]12 [calcifediol]
inactive: 1 nM 0.8% | 8.33 nM -2.15% | 100 nM -3.43% | 833.33 nM -0.54% | 10000 nM 0.11%

CC(C)Nc1nc2cc(Cl)c(Cl)cc2n1[C@H]1O[C@@H](CO)[C@H](O)[C@@H]1O [maribavir]
inactive: 1 nM 2% | 8.33 nM -0.5% | 100 nM 0.22% | 833.33 nM -0.76% | 10000 nM -2.15%

CN/C(=N\CCSCc1nc[nH]c1C)NC#N [cimetidine]
inactive: 1 nM 0.42% | 8.33 nM -1.81% | 100 nM -0.46% | 833.33 nM 2.3% | 10000 nM -1.84%

O=C(Nc1c(-c2cccs2)nc2ccccn12)c1ccc(Cl)cc1
inactive: 1 nM 1.67% | 8.33 nM -0.43% | 100 nM -1.06% | 833.33 nM 1.78% | 10000 nM 9.03%

Clc1ccc(C(OCCN2CCCCC2)c2ccccc2)cc1 (stereo not given) [cloperastine]
inactive: 1 nM -0.8% | 8.33 nM -0.73% | 100 nM 0.64% | 833.33 nM -3.95% | 10000 nM -8.21%

N=C(N)NCCN1CCCCCCC1 [guanethidine]
inactive: 1 nM 1.98% | 8.33 nM 0.59% | 100 nM 4.01% | 833.33 nM 2.31% | 10000 nM 0.3%

CC(C)(Sc1cc(C(C)(C)C)c(O)c(C(C)(C)C)c1)Sc1cc(C(C)(C)C)c(O)c(C(C)(C)C)c1 [probucol]
inactive: 1 nM -0.06% | 8.33 nM 2.66% | 100 nM 0.1% | 833.33 nM -0.2% | 10000 nM 1.98%

COc1ccccc1Oc1c(NS(=O)(=O)c2ccc(C(C)(C)C)cc2)nc(-c2ncccn2)nc1OCCO [bosentan]
inactive: 1 nM -0.62% | 8.33 nM 1.39% | 100 nM 1.79% | 833.33 nM -3.3% | 10000 nM -1.84%

Source: the supplement of paper PMC13380429
